Measured values taken from publication PMC13083723 (Patterns, 2026).
In all, about 5,400 compounds went through this assay and about 190 (3.5%) showed an effect of 50% or more. What follows is part of a selection rich in strong results, with near analogues and random picks from the rest. Non-standard residues stand in square brackets, D forms with d. Residues, ends and D or L forms follow the SMILES beside them.

The compounds below were run on Vero-E6 (assay: primary screen, phospholipidosis by LipidTOX staining; higher = more effect of the substance). Details: 10 µM.
Summary of the method: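 Drug-induced phospholipidosis detected with HCS LipidTOX Red reagent in Vero-E6 cells. Compounds tested at 10 μM, with amiodarone (10 μM) as positive control and DMSO (0.1 v/v %) as vehicle.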

| SMILES | result_ITMP [%] |
| --- | --- |
| CN1CCN(CCOc2cc(OC3CCOCC3)c3c(Nc4c(Cl)ccc5c4OCO5)ncnc3c2)CC1 | 58.5 |
| O=C(O)c1ccc(/C=C2\SC(=S)N(c3cccc(C(F)(F)F)c3)C2=O)cc1 | 0.16 |
| OC(c1cc(C(F)(F)F)nc2c(C(F)(F)F)cccc12)C1CCCCN1 (stereo not drawn) | 50 |
| Cc1ccc(C(=O)Nc2ccc(S(=O)(=O)[O-])c3cc(S(=O)(=O)[O-])cc(S(=O)(=O)[O-])c23)cc1NC(=O)c1cccc(NC(=O)Nc2cccc(C(=O)Nc3cc(C(=O)Nc4ccc(S(=O)(=O)[O-])c5cc(S(=O)(=O)[O-])cc(S(=O)(=O)[O-])c45)ccc3C)c2)c1 | -3.34 |
| OCCNCCCOc1cccc(Cl)c1Cl | 55.4 |
| O=C(N[C@H](Cc1ccccc1)C(=O)O)c1sc2cc(F)ccc2c1Cl | -1.39 |
| C[C@H](NC(=O)CCc1nc2ccccc2c(=O)[nH]1)c1ccccc1 [R4A_0003503_001 / SPE_K24283677] | -1.61 |
| COc1ccc(C(=O)/C(Br)=C/C(=O)[O-])cc1 | 7.96 |
| CC(=O)N[C@@H]1C[C@H](O)[C@@H](CO)O[C@H]1O[C@H]1[C@H](O)[C@@H](O)[C@H](O)O[C@@H]1C(=O)[O-] | -0.41 |
| CCOc1cc(N2CCC(O)CC2)ccc1Nc1ncc2c(n1)N(C)c1ccccc1C(=O)N2C | 4.79 |
| c1cc(Nc2cc(C3CC3)n[nH]2)nc(Nc2ccc3nc[nH]c3c2)n1 | -1.4 |
| Cc1ccc(C(=O)Nc2cccc(C(F)(F)F)c2)cc1Nc1nc(-c2cccnc2)nc2c1cnn2C | -4.6 |
| Cc1nc(Nc2cnn(C3CCNCC3)c2)nc2c1N(C)C(=O)c1cc3ccccc3cc1N2C | 103 |
| NC(N)=N/C(N)=N/CCc1ccccc1 | -1.11 |
| CC(CN(C)C)CN1c2ccccc2Sc2ccccc21 (stereo not drawn) [R4A_0005516_001 / SPE_M58473998] | 17.1 |
| CCc1oc2ccccc2c1C(=O)c1ccc(OCC(=O)O)cc1 | -9.49 |
| CC(CN(C)C)CN1c2ccccc2Sc2ccc(C#N)cc21 (stereo not drawn) | 42.4 |
| CC(=O)c1ccc2c(c1)C(=O)C1(CC1)O2 | 0.63 |
| CCCCC[C@H](O)/C=C/[C@@H]1[C@H]2C/C(=C/CCCC(=O)[O-])O[C@H]2C[C@H]1O | 0.37 |
| Clc1ccc2c(c1)C(N1CCNCC1)=Nc1ccccc1O2 | 70 |
| O=C1OC2(c3cc(I)c([O-])c(I)c3Oc3c2cc(I)c([O-])c3I)c2c(Cl)c(Cl)c(Cl)c(Cl)c21 | -9.57 |
| Cc1nc(=O)c2c([nH]1)CCSC2 | -2.05 |
| CCCCCC(O)CCCC(=O)[O-] (stereo not drawn) | -2.69 |
| C[C@H](NC(=O)[C@@H](Cc1c[nH]c2ccccc12)NC(=O)[C@@H](N)Cc1cnc[nH]1)C(=O)N[C@@H](Cc1c[nH]c2ccccc12)C(=O)N[C@H](Cc1ccccc1)C(=O)N[C@@H](CCCCN)C(N)=O (H-H[dW]AW[dF]K-NH2) | -2.53 |
| O=C(O)c1cc(Oc2ccc([N+](=O)[O-])cc2)cc(Oc2ccc([N+](=O)[O-])cc2)c1 | -1.17 |
| C=C1/C(=C\C=C2/CCC[C@]3(C)[C@@H]([C@H](C)/C=C/C=C/C(O)(CC)CC)CC[C@@H]23)C[C@@H](O)C[C@@H]1O | -2.42 |

| SMILES | result_ITMP [%] |
| --- | --- |
| C/C=C1/[C@H]2C=C(C)C[C@]1(N)c1ccc(=O)[nH]c1C2 | -2.16 |
| CC(C)(O)CC(=O)[O-] | -6.24 |
| Cc1c(N)nc([C@H](CC(N)=O)NC[C@@H](N)C(N)=O)nc1C(=O)N[C@H](C(=O)N[C@@H](C)[C@H](O)[C@@H](C)C(=O)N[C@@H](C(=O)NCCc1nc(-c2nc(C(=O)NCCC[S+](C)C)cs2)cs1)[C@@H](C)O)C(O[C@H]1O[C@H](CO)[C@H](O)[C@@H](O)[C@H]1O[C@H]1O[C@H](CO)[C@@H](O)[C@H](OC(N)=O)[C@@H]1O)c1c[nH]cn1 (stereo partly drawn) | 7.07 |
| C[C@@H]1CN(CC(=O)Nc2ccc3c(c2)Cc2cccc(-c4cc(=O)cc(N5CCOCC5)o4)c2S3)C[C@H](C)O1 | 4.24 |
| C=C(c1ccccc1OCc1cccc(Cl)c1)n1ccnc1 | 2.27 |
| O[C@@H]1[C@H](O)[C@@H](CCl)O[C@H]1n1cnc2c(NC3CC4CCC3C4)ncnc21 (mixture of isomers) | -1.27 |
| NC[C@H]1O[C@H](O[C@H]2[C@H](O[C@@H]3O[C@H](CO)[C@@H](O)[C@H]3O)[C@@H](O)[C@H](N)C[C@@H]2N)[C@H](N)[C@@H](O)[C@@H]1O | -1.8 |
| Clc1ccc(Nc2nnc(Cc3ccncc3)c3ccccc23)cc1 | -1.32 |
| C=C1CC[C@H](O)C/C1=C/C=C1\CCC[C@]2(C)[C@@H]([C@H](C)CCCC(C)(C)O)CC[C@@H]12 | -0.38 |
| CNC(=O)CN1CCC(Oc2cc3c(Nc4cccc(Cl)c4F)ncnc3cc2OC)CC1 | 27.2 |
| CSc1ccccc1Nc1nc(N2CCNCC2)nc2c(NCC3CC3)ncnc12 | 79.3 |
| COc1cc2c(Oc3ccc(NC(=O)C4(C(=O)Nc5ccc(F)cc5)CC4)cc3F)ccnc2cc1OCCCN1CCOCC1 | 80.1 |
| Cn1nc(C(C)(C)C)cc1C(=O)N[C@@H](Cc1cccc(Cl)c1)C(=O)NCC#N | -8.49 |
| CC1(C)CC[C@]2(NC(=O)C(C)(F)F)CC[C@]3(C)C(C(=O)C=C4[C@@]5(C)C=C(C#N)C(=O)C(C)(C)[C@@H]5CC[C@]43C)C2C1 (stereo partly drawn) | -22.1 |
| CC(COc1ccccc1)N(CCCl)Cc1ccccc1 (stereo not drawn) | 0.48 |
| Cc1ccc2c(c1)c1c3n2CCNC3CCC1 (stereo not drawn) | 51.5 |
| CC(CN(C)C)CN1c2ccccc2Sc2ccccc21 (stereo not drawn) [R4A_0005516_001 / SPE_A49225603] | 81.1 |
| CCC[C@@H]1C[C@@H](C(=O)N[C@@H]([C@H]2O[C@H](SC)[C@H](OP(=O)(O)O)[C@@H](O)[C@H]2O)[C@H](C)Cl)N(C)C1 | -1.73 |
| Clc1ccc(N2CCN(Cc3c[nH]c4ncccc34)CC2)cc1 | 1.68 |
| CC(C)(COP(=O)([O-])OP(=O)([O-])OC[C@H]1O[C@@H](n2cnc3c(N)ncnc32)[C@H](O)[C@@H]1OP(=O)([O-])O)[C@@H](O)C(=O)NCCC(=O)NCCS | -4.31 |
| CC(C)[C@@H](C)/C=C/[C@@H](C)[C@H]1CC[C@H]2C3=CC=C4C[C@@H](O)CC[C@]4(C)[C@H]3CC[C@]12C | -5.48 |
| CNc1ncc2cc(-c3cc(NC(=O)NCCC(C)(C)C)c(F)cc3C)c(C)nc2n1 | -7.16 |
| Nc1c(CC(=O)[O-])cccc1C(=O)c1ccc(Br)cc1 | 0.95 |
| COc1ccc(-c2ccc3c(N4CCOCC4)nc(N4C[C@@H](C)O[C@@H](C)C4)nc3n2)cc1CO | 1.47 |
| CC1(C)CC[C@]2(C(=O)O)CC[C@]3(C)[C@H](C(=O)C=C4[C@@]5(C)C=C(C#N)C(=O)C(C)(C)[C@@H]5CC[C@]43C)[C@@H]2C1 | -1.94 |
| O=C(Nc1ncc(SCCN2CCCC2)s1)[C@]1(c2ccc(S(=O)(=O)C3CC3)cc2)C[C@H]1C1CCCCC1 | 55.8 |

| SMILES | result_ITMP [%] |
| --- | --- |
| O=C(NC(Cc1c[nH]c2ccccc12)C(=O)[O-])c1ccc(Cl)cc1 (stereo not drawn) | -0.44 |
| CC(C(=O)O)c1ccc(C(=O)c2cccs2)cc1 (stereo not drawn) | -0.4 |
| O=C(CCCN1CCC2(CC1)C(=O)N(Cc1cccc(F)c1)CN2c1ccccc1)c1ccc(F)cc1 | 89 |
| C1CCC(N/C(=N/C23CC4CC(CC(C4)C2)C3)N2CCOCC2)CC1 | -0.26 |
| O=c1nc[nH]c2c1cnn2[C@@H]1O[C@H](CO)[C@@H](O)[C@H]1O | 2.43 |
| CN(C)CCC=C1c2ccccc2C=Cc2ccccc21 | 71.1 |
| CC[C@]12C=CCN3CC[C@@]4(c5cc([C@@]6(C(=O)OC)C[C@H]7C[C@@H](C(C)(F)F)CN(Cc8c6[nH]c6ccccc86)C7)c(OC)cc5N(C)[C@H]4[C@@](O)(C(=O)OC)[C@@H]1OC(C)=O)[C@@H]32 | 49.7 |
| OC(CNc1ccccc1)Cn1c2ccc(Br)cc2c2cc(Br)ccc21 (stereo not drawn) | -2.55 |
| O=C([O-])C(=O)[O-].[NH-][C@@H]1CCCC[C@H]1[NH-].[Pt+4] | 22.9 |
| N/C(=N\Cc1ccccc1)NC(=O)c1nc(Cl)c(N)nc1N | 17.2 |
| CC(=O)NCCc1c[nH]c2ccccc12 | -3.74 |
| O=C1NC(c2ccccc2)(c2ccccc2)C(=O)N1COP(=O)([O-])[O-] | -0.37 |
| CN1[C@@H]2CC[C@H]1C[C@@H](OC(c1ccccc1)c1ccccc1)C2 | 35.6 |
| O=S(=O)([O-])CCSSCCS(=O)(=O)[O-] | -11.7 |
| CN1CCCC(CN2c3ccccc3Sc3ccccc32)C1 (stereo not drawn) | 42.2 |
| CN1[C@@H]2C[C@@H](O)C[C@H]1[C@@H]1O[C@@H]12 | 17.2 |
| O=C(O)[C@@H](S)[C@@H](S)C(=O)O | -5.93 |
| COc1c(C)c(C(=O)c2ccc(N)c(C(=O)[O-])c2)n2ccccc12 | -3.94 |
| Clc1cccc(N2CCNCC2)c1 | 4.14 |
| COc1ccc2cc1Oc1ccc(cc1)C[C@H]1c3c(cc4c(c3Oc3cc5c(cc3OC)CCN(C)[C@@H]5C2)OCO4)CCN1C | 57 |
| O=C(CCCN1CCC2(CC1)C(=O)NCN2c1ccccc1)c1ccc(F)cc1 | 20.3 |
| CCCNCC(O)COc1ccccc1C(=O)CCc1ccccc1 (stereo not drawn) | 86.6 |
| C[C@@H](Oc1cc(-n2cnc3ccc(CN4CCN(C)CC4)cc32)sc1C(N)=O)c1ccccc1C(F)(F)F | 75.1 |
| C=C[C@@]1(C)CC(=O)[C@]2(O)[C@@]3(C)[C@@H](O)CCC(C)(C)[C@@H]3[C@H](O)[C@H](OC(C)=O)[C@@]2(C)O1 | -2.23 |
| CC(C)c1nc(N(C)S(C)(=O)=O)nc(-c2ccc(F)cc2)c1/C=C/[C@@H](O)C[C@@H](O)CC(=O)[O-] | -8.19 |
| O=C(NCCN1CCOCC1)c1ccc(Cl)cc1 | -6.19 |
